Measured values taken from PubChem BioAssay AID587 (National Center for Advancing Translational Sciences (NCATS), 2007).
The campaign covered roughly 59,000 compounds. About 35 (0.06%) were called active. Another 19% or so got no clear call; they are omitted. Cut-off read from the data, not from the text of the source: active = max dye-equivalent concentration above about 10 nM; inconclusive = between about 1.1 nM and that limit; inactive = weaker than that. The list comes from a sample in which actives are over-represented; it also holds similar structures and randomly drawn compounds.

assay: qHTS Assay for Spectroscopic Profiling in Texas Red Spectral Region; conditions: Compound fluorescence, Texas Red channel, 547/618 nm
Excerpt: NIH Molecular Libraries Screening Centers Network [MLSCN] NIH Chemical Genomics Center [NCGC] […] Occasionally, the artifactual effect may originate from the compound#s own spectral or other biophysical properties which generally tend to track its assay concentration. Pre-screening/profiling the library with respect to the compounds# spectral properties should help one exclude false positives early on. While the most informative fluorescent profiling data set is obtained by performing a full excitation and emission scan of each well by using a monochromator-based plate reader, such an approach is practical only on a very limited scale as scanning each well requires long time. An alternative approach, applied here, is to perform plate reader scans using selected excitation and emission wavelength pairs to generate a multidimensional relational database that correlates compound concentration and the respective relative fluorescence intensity at a given wavelength set. A standard curve of Texas Red (TR) present on each plate as six-point concentration series, was used to compute a normalized fluorescence response, termed dye-equivalent concentration, for each compound at each concentration.
NCGC Assay Protocol Summary: Buffer: 100 mM Tris buffer, pH 8.0 Dye standard plate: The wells in columns 1 through 4 of a Kalypsys polypropylene 1536-well compound plate were filled with standard solutions of fluorophore corresponding to the spectral region of interest. Solutions of TR were placed in the following wells: U1, V1: 3 mM, U2, V2: 300 uM, U3, V3: 30 uM, U4, V4: zero (DMSO), W1, X1: 3 uM, W2, X2: 900 nM, W3, X3: 300 nM, W4, X4: zero (DMSO). Assay Steps: Six uL of buffer were dispensed to 1536-well Greiner black plates. Compounds and dye standards (23 nL) were transferred via Kalypsys PinTool. The plates were incubated for 15 min at room temperature, and then read on ViewLux (Perkin-Elmer) High-throughput CCD imager using 547 nm and 618 nm excitation and emission filter set. Keywords: NIH Roadmap, MLSCN, MLI, MLSMR, qHTS, NCGC, Texas Red, Fluorescent Profiling.

| Structure (SMILES) | max dye-equivalent concentration |
| --- | --- |
| COc1ccc(-c2nc3cnc(N(C)C)nc3n(Cc3cccs3)c2=O)cc1 | inactive |
| O=C1CSC(c2cccc(F)c2)N1c1ccccc1F (stereo not given) | inactive |
| CCOC(=O)C1CCN(C(=O)Cn2cc(C#N)c3ccccc32)CC1 | inactive |
| CN(C)/C=C1/Nc2ccccc2C1=O | inactive |
| CCOc1ccc(CCNC(=O)C2CCN(c3ccc(N4CCOCC4)nn3)CC2)cc1OCC | inactive |
| CC(C)(C)c1ccc(C(=O)NCCC(=O)NCc2ccco2)cc1 | inactive |
| Cc1nc2cnc(N3CCNCC3)nc2n(Cc2ccc(F)cc2)c1=O | inactive |
| CC(=O)O[C@]1(C(C)=O)CC[C@@H]2[C@@H]3C=C(C)C4=CC(=O)CC[C@@]4(C)[C@H]3CC[C@]21C | inactive |
| Cc1cccc2cc(CN(Cc3nnnn3Cc3ccccc3)C3CCCC3)c(=O)[nH]c12 | inactive |
| CCc1ccccc1NC(=O)CSc1nnc([C@@H](NC(=O)OC(C)(C)C)C(C)C)o1 | inactive |
| COc1ccc(C)cc1NC(=O)CSc1nc(SC)ns1 | inactive |
| CC(C)[C@H](NC(=O)Nc1ccc(S(N)(=O)=O)cc1)C(=O)O | inactive |
| CCOC(=O)c1cnc2sccn2c1=O | inactive |
| COc1ccc(C(=O)N(CCN2CCOCC2)CC(=O)NC2CCCC2)cc1OC | inactive |
| O=c1c(-c2ccc(F)cc2)nc2cnc(N3CCOCC3)nc2n1-c1ccccc1 | inactive |
| O=C(Cn1ccc(=O)[nH]c1=O)Nc1ccc(C(=O)O)c(O)c1 | inactive |
| CC(C)C1N=C2c3ccccc3N=C(SCC(=O)c3ccc(O)c(O)c3)N2C1=O (stereo not given) | inactive |
| COCCn1c(=O)c(-c2cc(F)cc(F)c2)nc2cnc(N3CCNCC3)nc21 | inactive |
| Cc1c(C)c2c(c(C)c1O)CC[C@@](C)(CN1CCN(c3cc(N4CCCC4)nc(N4CCCC4)n3)CC1)O2 | inactive |
| CN(C)c1ncc2nc(-c3ccc(F)cc3)c(=O)n(Cc3ccc(F)cc3)c2n1 | inactive |
| COc1ccc(C(C(O)C(=O)c2c[nH]c3ccccc23)N2CCN(c3ccccc3)CC2)cc1 (stereo not given) | inactive |
| Cc1c(C(=O)CN2CCOCC2)[nH]c2ccccc12 | inactive |
| COc1ccc(N2CCN(Cc3cc(=O)oc4ccc5ccccc5c34)CC2)cc1 | inactive |
| Cc1cc(NC(=O)Cn2nc(C(F)(F)F)c3c2CCCC3)no1 | inactive |

| Structure (SMILES) | max dye-equivalent concentration |
| --- | --- |
| O=C(O)CS(=O)c1ccc2c3c(cccc13)C(=O)c1ccccc1-2 (stereo not given) | inactive |
| COc1ccccc1CNC(=O)CCCNS(=O)(=O)c1cccc2nsnc12 | inactive |
| CCCOC(=O)C1=C(C)NC2=C(C(=O)C(C(=O)OC)C(C)C2)C1c1ccc(N(C)C)cc1 (stereo not given) | inactive |
| Nc1nonc1-c1nc2ccccc2n1CCC(=O)O | inactive |
| Cc1ccc(C(=O)Nc2nnc(-c3cccs3)s2)cc1C | inactive |
| CC(C)c1nc2oc3c(N4CCN(C)CC4)ncnc3c2c2c1CCC2 | inactive |
| CC(C)C(NC(=O)c1cccc(S(=O)(=O)N2CCOCC2)c1)C(=O)NCCc1ccccn1 (stereo not given) | inactive |
| COCCn1c(=O)c(CCc2ccccc2)nc2cncnc21 | inactive |
| Cc1cc(C)n(-c2ccc(Cl)c(C(=O)O)n2)n1 | inactive |
| CO[C@@H]1/C=C\O[C@]2(C)Oc3c(C)c(O)c4c(O)c(c(CN(C)C)c(O)c4c3C2=O)NC(=O)/C(C)=C\C=C[C@@H](C)[C@@H](O)[C@H](C)[C@@H](O)[C@H](C)[C@H](OC(C)=O)[C@@H]1C | inactive |
| COc1ccc(N2CCN(C(=O)CSc3nnc4ncccn34)CC2)cc1 | inactive |
| COc1ccc(-n2ncc3c(N4CCc5ccccc54)ncnc32)cc1 | inactive |
| O=C(Nc1ccc2c(c1)OCCO2)C1CCCN(c2ncccn2)C1 (stereo not given) | inactive |
| COc1ccc2oc(=O)c(C(=O)N3CCN(c4ccccc4F)CC3)cc2c1 | inactive |
| CN(c1ccc(C(=O)NCCC2=CCCCC2)cc1)S(C)(=O)=O | inactive |
| CCCS(=O)(=O)C(=C1Nc2ccccc2N1)S(=O)(=O)CCC | inactive |
| N#Cc1cccc(-c2nc3cnc(N4CCNCC4)nc3n(C3CC3)c2=O)c1 | inactive |
| CCc1cccc(C)c1NC(=O)CSc1nnc(-c2ccco2)n1N | inactive |
| Cc1nc2cnc(N3CCN(C)CC3)nc2n(C[C@H]2CCCO2)c1=O | inactive |
| CCc1c(C)sc(NC(=O)c2ccc(Br)o2)c1C(=O)OC | inactive |
| CN(Cc1ccco1)c1ncncc1-c1ccoc1 | inactive |
| Cc1nc(NCc2ccccc2)c(C(N)=O)c2c1COC(C)(C)C2 | inactive |
| O=S(=O)(c1ccccc1)N1CCC2(CC1)CN(Cc1nccs1)C2 | inactive |
| COc1ccc(-n2c(SCC(=O)NCc3cccs3)nnc2-c2ccoc2C)cc1 | inactive |

| Structure (SMILES) | max dye-equivalent concentration |
| --- | --- |
| CCC(C)(C(=O)NC1CCCC1)N(C(=O)CNC(C)=O)c1ccc(C)cc1 (stereo not given) | inactive |
| O=C(O)C1CCCCC1C(=O)Nc1ccc(Cl)cc1 (stereo not given) | inactive |
| Cc1nc2cnc(Nc3ccccc3)nc2n(Cc2ccc(F)cc2)c1=O | inactive |
| Cn1cccc1C(=O)NC(=O)COC(=O)Cc1coc2ccc3ccccc3c12 | inactive |
| CCNc1ncc2ncc(=O)n(CCc3ccccc3)c2n1 | inactive |
| CC(C)(C)n1nc2c(c1NC(=O)c1ccc(S(=O)(=O)N3CCCC3)cc1)CS(=O)C2 (stereo not given) | inactive |
| COc1c(F)c(F)c(-c2csc(N)n2)c(F)c1F | inactive |
| CCOc1ccc(-c2nnn(CC(=O)N3CCN(c4ccc(OC)cc4)CC3)n2)cc1OCC | inactive |
| CC(C)C(C(=O)NC1CCCCC1)N(CC1CCCO1)C(=O)CNS(=O)(=O)c1ccc(F)cc1 (stereo not given) | inactive |
| O=C(Cn1nnc(-c2ccccc2)n1)NCc1ccccc1 | inactive |
| CCOC(=O)C1CCCCN1Cc1ccc(OC)c(OC)c1OC (stereo not given) | inactive |
| CCCCCNC(=O)Cc1ccc(OC)cc1 | inactive |
| O=C1CC2(CCCCC2)Oc2ccc(OCC(=O)N3CCOCC3)cc21 | inactive |
| Cc1nn2c3ccccc3nc2n(C)c1=O | inactive |
| CS(=O)(=O)NCc1ccc(C(=O)NCc2ccccc2)cc1 | inactive |
| COc1ccc(-n2c(=O)c(C)nc3cnc(N4CCOCC4)nc32)cc1 | inactive |
| CC[C@H](c1ccccc1)c1cc(C(C)(C)C)cc(C(C)(C)C)c1O | inactive |
| COCCn1c(=O)c(-c2cccs2)nc2cncnc21 | inactive |
| CCN(CC(=O)NC(C)C)C(=O)CCNC(=O)c1ccc(Cl)cc1 | inactive |
| CC(C)OC(=O)C(C#N)c1nc2ccccc2nc1N1CCN(Cc2ccc3c(c2)OCO3)CC1 (stereo not given) | inactive |
| CCCCn1c(SCC(=O)N2CCC(C(=O)OCC)CC2)nc2cc(S(N)(=O)=O)ccc21 | inactive |
| COc1cccc(-c2cc(NCCc3c[nH]c4ccc(OC)cc34)ncn2)c1 | inactive |
